The source made the active and inactive calls.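 The calls were made as follows, unless noted: active = visually confirmed hit in the image check and inhibition above 20%; inconclusive = visually confirmed hit but inhibition not above 20%; inactive = no visual hit in the image check.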

One assay in a line: reduction of polyQ htt aggregates in cells – imaging, exon1htt(103Q)mCFP cells, high-content imaging, primary screen (AID 483;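 active = visual image review flags a hit and inhibition of aggregation exceeds 20%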;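 also: compound exposure lasted 3 days before fixation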;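 as to nuclei count: percent of the per-plate median nuclei count of sample wells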). The conditions noted are these: exon1htt(103Q)mCFP cell line, aggregate imaging, at 2 µM; inhibition of aggregation: stronger effect = higher value; nuclei count: measured here: cell count, toxicity.
In the case of `C1CNCCNCCCNCCNC1`, the nuclei count was 100% and the inhibition of aggregation is 19.7% (inactive).
For `COc1cc2nc(N3CCN(C(=O)C4CCCO4)CC3)nc(N)c2cc1OC` (stereo unspecified) the same measures were 82% and -7.9% (inactive).
On the same counts, the results for `COc1ccc(-c2coc3cc(O)cc(O)c3c2=O)cc1` are 116% and 9.1% (inactive).
On the same counts, the results for `NC(N)=Nc1nc(CSCC/C(N)=N/S(N)(=O)=O)cs1` are 101% and 0.8% (inactive).
Take `CC(=O)O[C@@]12CO[C@@H]1C[C@H](O)[C@@]1(C)C(=O)[C@H](O)C3=C(C)[C@@H](OC(=O)[C@H](O)[C@@H](NC(=O)OC(C)(C)C)c4ccccc4)C[C@](O)([C@@H](OC(=O)c4ccccc4)[C@H]21)C3(C)C`: the nuclei count amounted to 4.4% and the inhibition of aggregation is -77% (inactive).

Another assay can be described thus: endothelial E-selectin expression blockers – imaging, HUVEC, immunofluorescence, MLSMR starter and 10KST1 sets, primary screen (AID 487).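 As to inhibition: signal is fraction of cell area covered by stained E-selectin grains.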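 As to nuclei count: 100% = median nuclei count of all wells on the same plate.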 The conditions noted are these: HUVEC TNFalpha-induced E-selectin immunofluorescence imaging, at 2 µM; inhibition: stronger effect = higher value; nuclei count: measured here: cell number, toxicity.
`O=C(NCC1CCCCN1)c1cc(OCC(F)(F)F)ccc1OCC(F)(F)F` (stereo unspecified): the inhibition – broadly, the change of the read-out against control, counted positive when it falls – was -29.3% (inactive) and the nuclei count was 107%.
On the same counts, the results for `CN1CC(=O)Nc2ccc(F)cc2C1=O` are -12.8% (inactive) and 108%.
Take `CN1CCN(C2=Nc3cc(Cl)ccc3Nc3ccccc32)CC1`: the inhibition is -176% (inactive) and the nuclei count amounted to 132%.
For `COc1cc(C)nc(Oc2ccc(=O)[nH]n2)n1` the same measures were -34.6% (inactive) and 147%.
In the case of `CCN(CC)CCNC(=O)c1ccc(N)cc1`, the nuclei count was 133% and the inhibition is -57.1% (inactive).
For `COc1cc2nc(N3CCN(C(=O)C4CCCO4)CC3)nc(N)c2cc1OC` (stereo unspecified), the nuclei count worked out at 105% and the inhibition is -29.4% (inactive).
Turning to `O=C(CCCN1CCC(O)(c2ccc(Cl)cc2)CC1)c1ccc(F)cc1`, the nuclei count stood at 130% and the inhibition is -112% (inactive).
For the compound `CCCOc1cccc(CN2CCCCC2c2cccnc2)c1` (stereo unspecified), the inhibition is -33.4% (inactive) and the nuclei count was determined as 153%.
For `CN(C)CCCN1c2ccccc2CCc2ccccc21` the same measures were -9.2% (inactive) and 128%.
As for `Cc1cccc(OCC(=O)NCC(=O)n2nc(C)cc2C)c1`, the inhibition is -106% (inactive) and the nuclei count turned out to be 146%.
For `COCCN(Cc1ccccc1)P(=O)(O)c1ccccc1OCC(=O)O` the same measures were -21.2% (inactive) and 151%.
For `Oc1oc(-c2ccccc2)nc1C=NCc1ccncc1` the same measures were 5.8% (inactive) and 104%.
For `CCC1=Nc2ccccc2NC2=C1C(=O)CCC2` the same measures were -65.4% (inactive) and 87.8%.
As to `CC[C@]1(O)C[C@@H]2CN(CCc3c([nH]c4ccccc34)[C@@](C(=O)OC)(c3cc4c(cc3OC)N(C)[C@H]3[C@@](O)(C(=O)OC)[C@H](OC(C)=O)[C@]5(CC)C=CCN6CC[C@]43[C@@H]65)C2)C1`, the nuclei count turned out to be 78% and the inhibition is -205% (inactive).
On the same counts, the results for `NC(N)=Nc1nc(CSCC/C(N)=N/S(N)(=O)=O)cs1` are 116% and -48.3% (inactive).
For `CC(=O)Oc1oc(-c2ccccc2)nc1/C=N/c1ccccn1` the same measures were 147% and -20.4% (inactive).
For `COc1ccc(OC)c(N=C(C)C2=C(O)COC2=O)c1` the same measures were 104% and -20.1% (inactive).
With `CC[C@H]1CN2CCc3cc(OC)c(OC)cc3[C@@H]2C[C@@H]1C[C@H]1NCCc2cc(OC)c(OC)cc21`, the nuclei count came out at 103% and the inhibition is 103% (active).
Take `COc1ccc(OCC(=O)OCCN(C)C)cc1`: the nuclei count stood at 170% and the inhibition was -159% (inactive).
On the same counts, the results for `COc1cccc(C(=O)OCCN(C)C(C)(C)C)c1` are 128% and -23.7% (inactive).
On the same counts, the results for `Cc1nnc(NS(=O)(=O)c2ccc(N)cc2)s1` are 125% and -81.2% (inactive).
On the same counts, the results for `COc1ccc([C@@H]2Sc3ccccc3N(CCN(C)C)C(=O)[C@@H]2OC(C)=O)cc1` are 104% and -27.1% (inactive).
For `O=C(CCN1CCCC1Cc1ccccc1)c1ccc2c(c1)OCCO2` (stereo unspecified), the nuclei count came out at 162% and the inhibition was -106% (inactive).
For the compound `Fc1ccc(C(c2ccc(F)cc2)N2CCN(C/C=C/c3ccccc3)CC2)cc1`, the nuclei count is 124% and the inhibition is -61.3% (inactive).
On the same counts, the results for `COc1ccc[nH]c1=O` are 156% and -53.5% (inactive).
For `CCC(=O)Oc1oc(-c2ccccc2)nc1C=Nc1ccccc1OC` the same measures were 161% and -41.7% (inactive).
Take `O=C(O)c1ccc(COCC(F)(F)C(F)F)o1`: the inhibition is -92.5% (inactive) and the nuclei count is 150%.
On the same counts, the results for `Cc1nc2sc(C)c(C)c2c(=O)o1` are -24.2% (inactive) and 180%.
As to `CC1(C)S[C@@H]2[C@H](NC(=O)[C@H](N)c3ccccc3)C(=O)N2[C@H]1C(=O)O`, the inhibition was -51.2% (inactive) and the nuclei count worked out at 131%.
Regarding `O=P(Cc1nnco1)(c1ccccc1)c1ccccc1`, the nuclei count worked out at 176% and the inhibition is 0.9% (inactive).
On the same counts, the results for `Nc1nc2c(ncn2COCCO)c(=O)[nH]1` are 98.5% and -45.2% (inactive).
For `c1ccc2c(c1)nc(CN1CCOCC1)n1c3ccccc3nc21` the same measures were 174% and -88% (inactive).
On the same counts, the results for `CCC(NC(=O)Nc1nnc(C(F)(F)F)s1)(C(F)(F)F)C(F)(F)F` are 141% and -242% (inactive).
